# Experimental data: PubChem BioAssay (NCATS)
# Records with an inconclusive call do not appear. Unmarked numbers belong to inactive results. The source made the active and inactive calls. Calls come from the whole dose curve; as a rule, active = well fitted curve in the direction sought with a large enough effect; inconclusive = small, poorly fitted or top-dose-only effect, or another doubt; inactive = no such curve, though single readings can be large; an effect the other way counts as inactive or inconclusive.
# Legend:
# [1] = qHTS of pediatric cancer cell lines to identify multiple opportunities for drug repurposing: Primary screen for U-2 OS cells (AID 1347096); note: nearly all actives have a fitted effect of over 50% in size;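 for activity change, negative = cytotoxic: plate controls were DMSO wells for no effect and bortezomib positive control wells for full effect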
# Outline: (§1)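 Cells (500-1,000/well) in growth media were settled 5 h at 37 degrees C, then given compounds for 48 h. Viability was read as CellTiter-Glo luminescence. Primary runs used MIPE at 11 points (0.78 nM-46 µM) and NPC at 8 points (0.59 nM-46 µM); follow-ups used 11 points.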
# [2] = qHTS of pediatric cancer cell lines to identify multiple opportunities for drug repurposing: Primary screen for Saos-2 cells (AID 1347097); note: nearly all actives have a fitted effect of over 40% in size; for activity change, negative = cytotoxic: % is set by controls: 0 for no effect and ±100 for the full control effect
# Outline: (§2)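 Plated cells (500-1,000 per well, growth media) were allowed to settle for 5 hours, treated with compound dilutions for 48 hours, then lysed with CellTiter-Glo for 15 min at room temperature before luminescence reading.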
# [3] = qHTS of pediatric cancer cell lines to identify multiple opportunities for drug repurposing: Primary screen for SK-N-SH cells (AID 1347098); note: nearly all actives have a fitted effect of over 65% in size;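 for activity change, negative = cytotoxic: DMSO served as neutral control and bortezomib at 2.3 µM as positive control; % is set by controls: 0 for no effect and ±100 for the full control effect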
# Outline: (§3)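 Cells (500-1,000/well) rested 5 h, then received compounds for 48 h; metabolically active cells were measured by CellTiter-Glo luminescence. Final concentrations spanned up to 46 µM (MIPE, 11-point) or 0.59 nM-46 µM (NPC, 8-point) in primary screens, 11-point in follow-ups.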
# [4] = qHTS of pediatric cancer cell lines to identify multiple opportunities for drug repurposing: Primary screen for NB1643 cells (AID 1347099); note: nearly all actives have a fitted effect of over 50% in size;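 for activity change, negative = cytotoxic: plate controls were DMSO neutral control for no effect and bortezomib positive control for full effect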
# Outline: as §2
# [5] = qHTS of pediatric cancer cell lines to identify multiple opportunities for drug repurposing: Primary screen for LAN-5 cells (AID 1347100);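 for activity change, negative = cytotoxic: plate controls were DMSO neutral control for no effect and bortezomib positive control for full effect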
# Outline: as §1
# [6] = qHTS of pediatric cancer cell lines to identify multiple opportunities for drug repurposing: Primary screen for BT-12 cells (AID 1347101); note: nearly all actives have a fitted effect of over 25% in size;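 for activity change, negative = cytotoxic: plate controls were DMSO for no effect and bortezomib positive control for full effect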
# Outline: as §3
# [7] = qHTS of pediatric cancer cell lines to identify multiple opportunities for drug repurposing: Primary screen for Rh18 cells (AID 1347102); note: nearly all actives have a fitted effect of over 65% in size; for activity change, negative = cytotoxic: % is set by controls: 0 for no effect and ±100 for the full control effect
# Outline: as §1
# [8] = qHTS of pediatric cancer cell lines to identify multiple opportunities for drug repurposing: Primary screen for OHS-50 cells (AID 1347103); note: nearly all actives have a fitted effect of over 40% in size;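 for activity change, negative = cytotoxic: plate controls were DMSO neutral control for no effect and bortezomib positive control for full effect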
# Outline: as §3
# [9] = qHTS of pediatric cancer cell lines to identify multiple opportunities for drug repurposing: Primary screen for MG 63 (6-TG R) cells (AID 1347105); note: nearly all actives have a fitted effect of over 50% in size; for activity change, negative = cytotoxic: % is set by controls: 0 for no effect and ±100 for the full control effect
# Outline: as §2
# [10] = qHTS of pediatric cancer cell lines to identify multiple opportunities for drug repurposing: Primary screen for RD cells (AID 1347104); note: nearly all actives have a fitted effect of over 55% in size;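 for activity change, negative = cytotoxic: plate controls were DMSO for no effect and bortezomib for full effect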
# Outline: as §2
# Potency is the fitted concentration of half-maximal effect.
smiles,measurement,setting,value
COc1cccc2nc(-c3cccs3)nc(NN3C(=O)C=C(C)C3=O)c12,Potency,[1],1.87 µM (active)
same,Potency,[2],0.743 µM (active)
same,Potency,[3],0.271 µM (active)
same,Potency,[4],0.743 µM (active)
same,Potency,[5],0.0935 µM (active)
same,Potency,[6],2.73 µM (active)
same,Potency,[7],5.26 µM (active)
same,Potency,[8],1.72 µM (active)
same,Potency,[9],2.96 µM (active)
CCS(=O)(=O)c1cccc(-c2cc(C(=O)NC3CCN(C)CC3)c(C)c3[nH]c4ncc(C)cc4c23)c1,Potency,[1],14.8 µM (active)
same,Potency,[2],0.935 µM (active)
same,Potency,[3],6.81 µM (active)
same,Potency,[4],0.526 µM (active)
same,Potency,[5],0.118 µM (active)
same,Potency,[6],6.11 µM (active)
same,Potency,[7],1.18 µM (active)
same,Potency,[8],0.769 µM (active)
same,Potency,[10],2.64 µM (active)
same,Potency,[9],14.8 µM (active)
Cc1cc(Nc2nc(N[C@@H](C)c3ccc(F)cc3)c(C#N)cc2F)n[nH]1,Potency,[1],inactive
same,Potency,[2],2.35 µM (active)
same,Potency,[3],3.41 µM (active)
same,Potency,[4],0.935 µM (active)
same,Potency,[5],0.418 µM (active)
same,Potency,[6],inactive
same,Potency,[7],5.9 µM (active)
same,Potency,[9],3.72 µM (active)
OCc1ccc(-c2ccc(-c3ccc(CO)s3)o2)s1,Potency,[1],inactive
same,Potency,[2],inactive
same,Potency,[3],21.5 µM (active)
same,Potency,[4],26.4 µM (active)
same,Potency,[5],inactive
same,Potency,[6],30.6 µM (active)
same,Potency,[7],inactive
same,Potency,[9],11.8 µM (active)
Nc1ccccc1NC(=O)c1ccc(CNc2nccc(-c3cccnc3)n2)cc1,Potency,[1],4.69 µM (active)
same,Potency,[2],2.35 µM (active)
same,Potency,[3],2.41 µM (active)
same,Potency,[4],0.296 µM (active)
same,Potency,[5],0.743 µM (active)
same,Potency,[7],2.09 µM (active)
same,Potency,[8],0.968 µM (active)
same,Potency,[10],2.96 µM (active)
same,Potency,[9],3.72 µM (active)
CCC[C@H](NC(=O)C(C#N)=Cc1cccc(Br)n1)c1ccccc1,Potency,[1],inactive
same,Potency,[2],33.2 µM (active)
same,Potency,[3],24.1 µM (active)
same,Potency,[4],7.43 µM (active)
same,Potency,[5],14.8 µM (active)
same,Potency,[7],14.8 µM (active)
same,Potency,[8],12.2 µM (active)
same,Potency,[10],13.2 µM (active)
c1nc2nc(Nc3ccc(N4CCOCC4)cc3)nc(NC3CCCCC3)c2[nH]1,Potency,[1],inactive
same,Potency,[2],4.69 µM (active)
same,Potency,[3],4.29 µM (active)
same,Potency,[4],1.66 µM (active)
same,Potency,[5],0.469 µM (active)
same,Potency,[6],21.7 µM (active)
same,Potency,[7],9.35 µM (active)
same,Potency,[10],13.2 µM (active)
same,Potency,[9],11.8 µM (active)
COc1ccc2c(OCc3nnc4ccc(-c5ccccc5)nn34)ccnc2c1,Potency,[1],inactive
same,Potency,[2],inactive
same,Potency,[3],inactive
same,Potency,[4],inactive
same,Potency,[5],inactive
same,Potency,[6],inactive
same,Potency,[7],inactive
same,Potency,[8],inactive
same,Potency,[10],inactive
same,Potency,[9],inactive
COc1ccc(CC2c3cc(OC)c(OC)cc3CC[N+]2(C)CCC(=O)OCCCCCOC(=O)CC[N+]2(C)CCc3cc(OC)c(OC)cc3C2Cc2ccc(OC)c(OC)c2)cc1OC (stereo not given),"activity change, negative = cytotoxic",[1],3.34% [at 9.22 µM]
same,"activity change, negative = cytotoxic",[2],4.71% [at 9.22 µM]
same,"activity change, negative = cytotoxic",[3],-0.106% [at 11.4 µM]
same,"activity change, negative = cytotoxic",[4],1.38% [at 9.22 µM]
same,"activity change, negative = cytotoxic",[5],2.36% [at 9.22 µM]
same,"activity change, negative = cytotoxic",[6],7.29% [at 11.5 µM]
same,"activity change, negative = cytotoxic",[7],-3.1% [at 9.22 µM]
same,"activity change, negative = cytotoxic",[8],9.58% [at 11.5 µM]
same,"activity change, negative = cytotoxic",[9],0.923% [at 9.22 µM]
Cc1ccc(-c2ncn(-c3ccc(Nc4nccc(-c5cccc(N6CCOCC6)c5)n4)cc3)n2)cn1,Potency,[1],0.235 µM (active)
same,Potency,[2],0.0935 µM (active)
same,Potency,[3],0.383 µM (active)
same,Potency,[4],0.0526 µM (active)
same,Potency,[5],0.0662 µM (active)
same,Potency,[6],0.122 µM (active)
same,Potency,[7],0.0526 µM (active)
same,Potency,[8],0.217 µM (active)
same,Potency,[10],0.105 µM (active)
same,Potency,[9],0.0935 µM (active)
COc1cccc2c(NCc3ccccc3)nc(-n3c(N)nc4ccccc43)nc12,Potency,[1],9.35 µM (active)
same,Potency,[2],3.72 µM (active)
same,Potency,[3],10.8 µM (active)
same,Potency,[4],9.35 µM (active)
same,Potency,[5],9.35 µM (active)
same,Potency,[6],10.9 µM (active)
same,Potency,[7],9.35 µM (active)
same,Potency,[8],9.68 µM (active)
same,Potency,[9],9.35 µM (active)
CCOc1cc2ncc(C#N)c(Nc3ccc(F)c(Cl)c3)c2cc1NC(=O)C=CCN(C)C,Potency,[1],inactive
same,Potency,[2],2.96 µM (active)
same,Potency,[3],0.341 µM (active)
same,Potency,[4],1.05 µM (active)
same,Potency,[5],4.18 µM (active)
same,Potency,[7],10.5 µM (active)
same,Potency,[8],0.137 µM (active)
same,Potency,[10],0.526 µM (active)
CC[C@@H]1C(=O)N(C)c2cnc(Nc3ccc(C(=O)NC4CCC(N5CCN(CC6CC6)CC5)CC4)cc3OC)nc2N1C(C)C (stereo not given in full),Potency,[1],11.8 µM (active)
same,Potency,[2],0.526 µM (active)
same,Potency,[3],0.607 µM (active)
same,Potency,[4],0.469 µM (active)
same,Potency,[5],0.0526 µM (active)
same,Potency,[6],6.11 µM (active)
same,Potency,[7],6.62 µM (active)
same,Potency,[8],0.122 µM (active)
same,Potency,[9],11.8 µM (active)
CN1CCN(c2cc(C(=O)Nc3ccc4c(c3)-c3c(c(C(N)=O)nn3-c3ccc(F)cc3)CC4)c(Cl)cn2)CC1,Potency,[1],23.5 µM (active)
same,Potency,[2],16.6 µM (active)
same,Potency,[3],7.64 µM (active)
same,Potency,[4],1.18 µM (active)
same,Potency,[5],16.6 µM (active)
same,Potency,[6],30.6 µM (active)
same,Potency,[7],20.9 µM (active)
same,Potency,[10],16.6 µM (active)
same,Potency,[9],23.5 µM (active)
CC(=O)SC[C@@H](C)C(=O)N1CCC[C@H]1C(=O)N[C@@H](Cc1ccccc1)C(=O)O,Potency,[1],inactive
same,Potency,[2],inactive
same,Potency,[3],inactive
same,Potency,[4],inactive
same,Potency,[5],inactive
same,Potency,[6],inactive
same,Potency,[7],inactive
same,Potency,[8],inactive
same,Potency,[10],inactive
same,Potency,[9],inactive
